HP1b chromo inh = blocks HP1-beta chromodomain binding to methylated histone tails | P83916 | AlphaScreen HP1-beta / biotin-H3K9me3 peptide binding | Potency, µM (series often up to 114 µM), usual class: inhibitors | hit rate 0.56% among 390,000; note: nearly all actives have a fitted effect of over 70% in size
Target sequence (P83916 whole entry, looked up): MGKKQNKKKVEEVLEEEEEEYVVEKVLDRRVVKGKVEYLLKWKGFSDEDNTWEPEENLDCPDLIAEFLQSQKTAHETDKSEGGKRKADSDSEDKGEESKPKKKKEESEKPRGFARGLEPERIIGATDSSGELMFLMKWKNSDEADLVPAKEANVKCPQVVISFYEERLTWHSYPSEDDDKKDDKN
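AlphaScreen: HP1-beta (50 nM) preformed 30 min with biotin-H3(1-18)K9me3 peptide (50 nM) in PBS pH 7.4, 0.01% Tween-20. Compound added for 30 min at RT, then streptavidin donor/nickel chelate acceptor beads (10 ug/mL) for 30 min.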
PLK1 PBD inh = PLK1 (human) polo-box domain binding inhibition | Potency, µM, actives largely listed as inhibitors | hit rate 2.8% among 360,000 | AID 720504 | Plk1 PBD binding of FITC phosphopeptide, fluorescence polarization; note: series mostly up to about 57 µM; nearly all actives have a fitted effect of over 65% in size
GCN5L2 inh = blocks human GCN5L2 histone acetyltransferase; Q92830; GCN5L2 HAT assay, ThioGlo1 CoA-SH fluorescence; Potency, µM (highest dose often 58.9 µM), hits mostly inhibitors; hit rate 0.21% among 390,000; AID 504327
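GCN5L2 (20 nM) in 50mM HEPES pH 7.5, 0.1mM EDTA, 0.01% Tween-20 preincubated 15 min with compounds at room temperature. Reaction started with H3(1-25) 75uM, acetyl-CoA 70uM, ThioGlo1 50uM; CoA-thiol fluorescence (Ex340/Em540) read at 0 and 20 min.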
JMJD2A Tudor inh = inhibitors of human JMJD2A Tudor domain; hit rate 4.4% among 390,000; AlphaScreen JMJD2A-Tudor / H3K4me3 peptide binding; Potency, µM (highest dose often 114 µM), usual class: inhibitors; AID 504339; O75164; note: nearly all actives have a fitted effect of over 50% in size
BAZ2B block = inhibitors of human BAZ2B bromodomain | Q9UIF8 | AlphaScreen BAZ2B-H3K14Ac peptide displacement | Potency, µM (series often up to 114 µM), actives largely listed as inhibitors | hit rate 4.4% among 360,000; note: nearly all actives have a fitted effect of over 60% in size
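Multi-concentration screen (max 110 uM) measuring displacement of acetylated histone H3 peptide from BAZ2B by AlphaScreen, using 50 nM protein, 50 nM peptide and 10 ug/mL streptavidin donor plus Ni-chelate acceptor beads.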
PI5P4Ka inh = PI5P4K alpha (human) kinase inhibition | P48426 | PI5P4Kalpha enzyme, ADP-Glo luminescence, 60 min; hits give low values | max response, % | hit rate 1.2% among 330,000 | AID 652105; active = max response of -50% or lower; inconclusive = between -30% and -50%; inactive = -30% or higher; note: value at the top dose of about 77 µM
Target sequence (P48426 whole entry, looked up): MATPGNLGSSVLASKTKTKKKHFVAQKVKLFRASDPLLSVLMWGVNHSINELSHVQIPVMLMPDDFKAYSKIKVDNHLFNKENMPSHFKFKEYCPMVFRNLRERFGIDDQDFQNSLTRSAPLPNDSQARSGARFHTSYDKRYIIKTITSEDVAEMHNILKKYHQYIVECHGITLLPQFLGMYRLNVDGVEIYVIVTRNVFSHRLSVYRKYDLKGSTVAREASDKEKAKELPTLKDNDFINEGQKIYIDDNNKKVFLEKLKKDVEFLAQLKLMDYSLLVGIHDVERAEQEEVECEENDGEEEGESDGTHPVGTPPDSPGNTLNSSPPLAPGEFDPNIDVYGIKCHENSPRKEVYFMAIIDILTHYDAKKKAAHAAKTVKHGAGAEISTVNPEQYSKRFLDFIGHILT
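Quantitative HTS of the MLSMR library against PI5P4Kalpha with substrate. ATP added last at 5 microM final; room temperature, 60 minutes. Remaining ATP depleted, ADP converted and read as luminescence.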
Each line names hits and unclear results; the compound was inactive in the other large screens. Sampled rows, rich in hits. Any-hit rate of the full collection: about 7%. Unless noted, calls come from the whole dose curve; as a rule, active = well fitted curve in the direction sought with a large enough effect; inconclusive = small, poorly fitted or top-dose-only effect, or another doubt; inactive = no such curve, though single readings can be large; an effect the other way counts as inactive or inconclusive.

COc1ccc2nc(SCC(=O)Nc3cc(OC)c(OC)cc3C(=O)O)c(C)cc2c1	PLK1 PBD inh 30µM, JMJD2A Tudor inh inconclusive
COc1ccc(C[C@H]2CN3C(=NC[C@@H]3C(C)C)N2CCNC(=O)CCC2CCCCC2)cc1	none
NC(=O)CCCCC(=O)OCCCc1cccs1	JMJD2A Tudor inh 89µM, BAZ2B block inconclusive
Cc1c(C(=O)O)sc2nc(CSc3nnc(-c4ccc(F)cc4)n3C)[nH]c(=O)c12	JMJD2A Tudor inh inconclusive, BAZ2B block inconclusive, PI5P4Ka inh inconclusive
Cc1cccc2cc3cccc(C)c3nc12	none
CC1(C)CC(=O)c2c(oc3cc(O)c(O)cc23)C1	JMJD2A Tudor inh 14.1µM
CC(C)CC(=O)Nc1ccc(C(=O)CN2CCN(c3ccc(O)cc3)CC2)cc1	JMJD2A Tudor inh inconclusive, BAZ2B block 50µM
COc1ccc2[nH]c(=O)c(CN(C3CCCCC3)C(c3nnnn3Cc3ccco3)C(C)C)cc2c1 (centres undefined)	HP1b chromo inh inconclusive, PLK1 PBD inh inconclusive, JMJD2A Tudor inh inconclusive, PI5P4Ka inh -67
COc1ccc(N=CC2=C(O)CC(c3ccccc3)CC2=O)c(OC)c1 (centres undefined)	PLK1 PBD inh 21.2µM
CCOc1cccc(C2C(C(=O)c3ccc(C)o3)=C(O)C(=O)N2CCCn2ccnc2)c1 (centres undefined)	JMJD2A Tudor inh inconclusive, BAZ2B block inconclusive
CC1(C(=O)NS(=O)(=O)c2cccs2)CCN1C(=O)c1cccc(F)c1 (centres undefined)	none (no result: HP1b chromo inh, GCN5L2 inh, JMJD2A Tudor inh, BAZ2B block)
Cc1ccc(-c2csc(NC(=O)C3CSC4(C)CCC(=O)N34)n2)cc1 (centres undefined)	BAZ2B block 79µM
O=C(CSc1ccccn1)N1CCN(C(=O)CSc2ccccn2)CC1	none
CC(C)(C)OC(=O)N[C@@H](Cc1ccccc1)c1nnc(S(=O)(=O)Cc2cccc(F)c2)o1	PLK1 PBD inh 6µM
O=c1cc(-c2ccccc2)nc2nc(SCc3ccccc3)[nH]n12	JMJD2A Tudor inh inconclusive, BAZ2B block 79µM, PI5P4Ka inh inconclusive
O=Cc1ccccc1-c1cn(CN2C(=O)c3ccccc3C2=O)nn1	none
CCOc1ccc(C2CC(c3ccccc3C)n3nc(N)nc3N2)cc1 (centres undefined)	PLK1 PBD inh 21µM, JMJD2A Tudor inh 20µM
CC(C(=O)N1CCCCC1)N(C)CC(=O)Nc1ccc(Cl)cc1 (centres undefined)	PLK1 PBD inh 12µM, JMJD2A Tudor inh inconclusive
O=C(c1cc(COc2ccc(F)cc2Cl)on1)N1CCCCCCC1	PLK1 PBD inh 18.9µM, JMJD2A Tudor inh 20µM
CCOC(=O)Cc1csc(NC(=O)CSc2nnc(C)n2C)n1	none
COc1nsnc1NS(=O)(=O)c1ccc(NC(=S)NC(=O)c2cccnc2)cc1	HP1b chromo inh inconclusive, PLK1 PBD inh inconclusive, JMJD2A Tudor inh 11.2µM, BAZ2B block inconclusive
CC(C)(C)c1ccc(C2C3=C(CCCC3=O)NC3=C2C(=O)c2ccccc23)cc1 (centres undefined)	JMJD2A Tudor inh 25µM, BAZ2B block inconclusive
Cc1ccc(C2(C)NC(=O)N(CC(=O)Nc3nc(-c4ccccn4)cs3)C2=O)cc1 (centres undefined)	HP1b chromo inh 31.6µM, PLK1 PBD inh 4.23µM, JMJD2A Tudor inh 39.8µM, BAZ2B block 79.4µM, PI5P4Ka inh -59.1
CN(Cc1ccccc1)c1ncnc2ccc(Br)cc12	PLK1 PBD inh 2.67µM, JMJD2A Tudor inh inconclusive, PI5P4Ka inh inconclusive
CC(C)CCNC(=O)CN1C(=O)COc2ccc(S(=O)(=O)N3CCOCC3)cc21	none (no result: PLK1 PBD inh, PI5P4Ka inh)
O=C(CCN1C(=O)c2ccccc2S1(=O)=O)Nc1ccc(F)c([N+](=O)[O-])c1	none
O=C(O)c1ccc(Cl)c(S(=O)(=O)NC(Cc2c[nH]c3ccccc23)C(=O)O)c1 (centres undefined)	none
COc1ccc(C(=O)Oc2ccc(C3NC(=O)c4c(sc5c4CCN(C)C5)N3)cc2OC)cc1 (centres undefined)	HP1b chromo inh inconclusive, JMJD2A Tudor inh 56µM (no result: PLK1 PBD inh, PI5P4Ka inh)
CCOc1ccc(OCC)c(NC(=O)c2cnc(SC)nc2-c2ccccc2)c1	none (no result: PLK1 PBD inh, PI5P4Ka inh)
C=CCn1c(C(C)NC(=O)c2cccs2)n[nH]c1=S (centres undefined)	JMJD2A Tudor inh 18µM
Clc1ccc(C2Nc3cccc4cccc(c34)N2)cc1Cl	PLK1 PBD inh inconclusive, BAZ2B block inconclusive
CCc1noc(C)c1C(=O)N1CCN(S(=O)(=O)c2cccs2)CC1	none
COc1cc(S(=O)(=O)n2ccnc2C(C)C)ccc1Br	none (no result: PLK1 PBD inh, PI5P4Ka inh)
CCN(CC)S(=O)(=O)c1ccc2c(c1)N(CC(=O)NCc1ccccc1)C(=O)C1CCCCN21 (centres undefined)	none (no result: PLK1 PBD inh, PI5P4Ka inh)
O=c1cc(-c2ccccc2)nc2c(-c3ccccc3)c(C(F)(F)F)[nH]n12	PLK1 PBD inh 17µM, GCN5L2 inh inconclusive
COC(=O)c1cccc(-n2c(C)cc(/C=C3\SC(=O)NC3=O)c2C)c1	none (no result: HP1b chromo inh, GCN5L2 inh, JMJD2A Tudor inh, BAZ2B block)
COCCCNC(=S)N/N=C/c1cccc(OC)c1O	JMJD2A Tudor inh inconclusive, BAZ2B block 6.3µM
COc1ccc([C@H]2CC(=O)C=C(c3ccc(CNC(=O)OC(C)(C)C)cc3)C2)cc1	none
Cc1c(NC(=O)c2cc(-c3ccccc3)on2)c(=O)n(-c2ccccc2)n1C	JMJD2A Tudor inh 100µM (no result: PI5P4Ka inh)
C=CCn1cccc(C(=O)Nc2ccc(Cl)cc2)c1=O	none
COc1ccc(C(CNC(=O)c2ccc(S(=O)(=O)Nc3cccc(C)c3C)cc2)N2CCOCC2)cc1 (centres undefined)	none (no result: GCN5L2 inh, BAZ2B block)
CCc1ccc(-c2c(C)sc(NC(C)=O)c2C(N)=O)cc1	PLK1 PBD inh 27µM, GCN5L2 inh inconclusive, JMJD2A Tudor inh inconclusive
Cc1cc(=O)n(C)c(=O)n1CCCCCCN1CCCC1	HP1b chromo inh inconclusive, JMJD2A Tudor inh 3.2µM, BAZ2B block inconclusive (no result: PI5P4Ka inh)
COc1ccc(NC(=O)C2CCCN2C(=O)NCc2ccccc2)cc1 (centres undefined)	PLK1 PBD inh 15µM, JMJD2A Tudor inh 14µM, PI5P4Ka inh inconclusive
Cc1ccc(C(C)C)cc1OCCOCCN1CCCC1	HP1b chromo inh inconclusive, JMJD2A Tudor inh 7.1µM, BAZ2B block inconclusive
CCOC(=O)c1c(CN2CCN(C)CC2)oc2ccc(OC)cc12	JMJD2A Tudor inh inconclusive, BAZ2B block 79µM
O=S(=O)(c1ccc2ccccc2c1)N1CCN(c2ccc(O)cc2)CC1	HP1b chromo inh inconclusive, JMJD2A Tudor inh 35.5µM (no result: BAZ2B block)
O=c1cc(-c2ccccc2Cl)oc2ccc([N+](=O)[O-])c(O)c12	PLK1 PBD inh inconclusive, BAZ2B block inconclusive
